# Data as given in article PMC7862700, “An all-to-all approach to the identification of sequence-specific readers for epigenetic DNA modifications on cytosine”.
# Tests used:
# Test in all cases: DAPPL (digital affinity profiling via proximity ligation, sequencing); 10 mM Tris-HCl pH 7.5, 50 mM NaCl, 1 mM DTT, 4% glycerol, room temperature, 30 min; GST-TFs on glutathione beads, 16-mer random dsDNA library, 0.1% formaldehyde crosslink after washing; high values mean tight binding
# FLI1 = target: T1, FLI1 (Homo sapiens, UniProt Q01543 1-452); conditions: protein: recombinant; tags: N-terminal GST; dsDNA, one strand shown
# T1 sequence: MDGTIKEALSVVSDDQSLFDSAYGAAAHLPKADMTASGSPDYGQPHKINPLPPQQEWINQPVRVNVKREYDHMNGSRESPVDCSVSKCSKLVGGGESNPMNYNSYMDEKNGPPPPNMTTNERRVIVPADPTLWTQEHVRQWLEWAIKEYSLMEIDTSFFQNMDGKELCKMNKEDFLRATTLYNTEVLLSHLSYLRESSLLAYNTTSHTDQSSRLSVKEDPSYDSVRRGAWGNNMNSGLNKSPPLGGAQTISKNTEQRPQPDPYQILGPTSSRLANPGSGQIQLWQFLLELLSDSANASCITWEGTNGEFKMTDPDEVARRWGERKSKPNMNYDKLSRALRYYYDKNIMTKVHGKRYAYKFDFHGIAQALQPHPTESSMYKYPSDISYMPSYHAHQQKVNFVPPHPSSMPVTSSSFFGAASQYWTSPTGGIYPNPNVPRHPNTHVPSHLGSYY
# In short: (§1)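 A tag-only sample was pooled with DNA-barcoded human transcription factors that had been expressed in yeast as GST fusions and captured on glutathione beads. The pools were incubated for 30 min at room temperature with 200 nmole of a random double-stranded 16-mer DNA library in Tris/NaCl/DTT/glycerol buffer, then washed, crosslinked with 0.1% formaldehyde, proximity-ligated (BsaI/T4 ligase, 1 h, 37 °C), PCR-amplified and sequenced on an Illumina NextSeq500. Binding signal is each hexamer's read frequency for a factor divided by its frequency for the tag-only sample.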
# ELK1 = target: T2, ELK1 (Homo sapiens, UniProt P19419 1-428); conditions: protein: recombinant; tags: N-terminal GST; dsDNA, one strand shown
# T2 sequence: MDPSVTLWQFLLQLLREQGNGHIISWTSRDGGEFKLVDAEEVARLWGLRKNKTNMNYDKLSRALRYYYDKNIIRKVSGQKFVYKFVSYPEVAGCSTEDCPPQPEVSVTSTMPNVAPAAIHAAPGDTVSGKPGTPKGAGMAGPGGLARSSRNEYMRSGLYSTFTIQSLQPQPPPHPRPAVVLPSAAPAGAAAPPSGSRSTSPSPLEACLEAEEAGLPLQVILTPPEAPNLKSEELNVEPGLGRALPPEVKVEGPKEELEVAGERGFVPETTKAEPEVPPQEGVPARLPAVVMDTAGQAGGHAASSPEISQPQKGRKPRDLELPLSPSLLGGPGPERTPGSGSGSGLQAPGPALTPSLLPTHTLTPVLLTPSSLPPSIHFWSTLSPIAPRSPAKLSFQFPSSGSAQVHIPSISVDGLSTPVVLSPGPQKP
# In short: as §1
# GABPA = target: T3, GABPA (Homo sapiens, UniProt Q06546 1-454); conditions: protein: recombinant; tags: N-terminal GST; dsDNA, one strand shown
# T3 sequence: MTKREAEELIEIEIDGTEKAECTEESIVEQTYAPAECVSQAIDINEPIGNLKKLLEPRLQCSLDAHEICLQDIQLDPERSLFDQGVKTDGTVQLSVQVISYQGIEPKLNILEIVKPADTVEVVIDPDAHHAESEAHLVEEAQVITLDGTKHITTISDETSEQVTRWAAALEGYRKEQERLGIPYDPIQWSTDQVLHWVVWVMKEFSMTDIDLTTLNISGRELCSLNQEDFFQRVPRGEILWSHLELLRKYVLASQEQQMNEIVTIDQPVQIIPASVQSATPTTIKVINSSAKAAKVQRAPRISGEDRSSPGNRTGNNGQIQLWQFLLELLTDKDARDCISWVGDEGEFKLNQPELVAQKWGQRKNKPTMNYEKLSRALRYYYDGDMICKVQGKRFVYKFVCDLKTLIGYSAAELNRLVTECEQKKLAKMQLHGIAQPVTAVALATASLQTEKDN
# In short: as §1
# ERG = target: T4, ERG (Homo sapiens, UniProt P11308 1-479); conditions: protein: recombinant; tags: N-terminal GST; dsDNA, one strand shown
# T4 sequence: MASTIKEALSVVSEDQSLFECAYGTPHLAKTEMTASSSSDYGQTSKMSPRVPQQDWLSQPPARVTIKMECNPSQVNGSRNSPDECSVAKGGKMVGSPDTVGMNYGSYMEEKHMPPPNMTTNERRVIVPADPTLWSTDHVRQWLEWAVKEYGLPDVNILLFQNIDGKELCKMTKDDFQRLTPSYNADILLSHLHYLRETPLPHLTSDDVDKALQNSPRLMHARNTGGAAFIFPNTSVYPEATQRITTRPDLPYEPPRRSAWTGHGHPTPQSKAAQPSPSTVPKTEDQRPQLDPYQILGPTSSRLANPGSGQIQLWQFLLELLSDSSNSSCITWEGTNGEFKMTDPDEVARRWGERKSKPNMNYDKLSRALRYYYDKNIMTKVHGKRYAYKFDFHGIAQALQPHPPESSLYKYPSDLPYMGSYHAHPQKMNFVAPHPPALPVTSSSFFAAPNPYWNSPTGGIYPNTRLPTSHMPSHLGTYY
# In short: as §1
# ELF1 = ELF1 (Homo sapiens, UniProt P32519 1-619); conditions: protein: recombinant; tags: N-terminal GST; dsDNA, one strand shown
# Chain of ELF1 (P32519 whole entry): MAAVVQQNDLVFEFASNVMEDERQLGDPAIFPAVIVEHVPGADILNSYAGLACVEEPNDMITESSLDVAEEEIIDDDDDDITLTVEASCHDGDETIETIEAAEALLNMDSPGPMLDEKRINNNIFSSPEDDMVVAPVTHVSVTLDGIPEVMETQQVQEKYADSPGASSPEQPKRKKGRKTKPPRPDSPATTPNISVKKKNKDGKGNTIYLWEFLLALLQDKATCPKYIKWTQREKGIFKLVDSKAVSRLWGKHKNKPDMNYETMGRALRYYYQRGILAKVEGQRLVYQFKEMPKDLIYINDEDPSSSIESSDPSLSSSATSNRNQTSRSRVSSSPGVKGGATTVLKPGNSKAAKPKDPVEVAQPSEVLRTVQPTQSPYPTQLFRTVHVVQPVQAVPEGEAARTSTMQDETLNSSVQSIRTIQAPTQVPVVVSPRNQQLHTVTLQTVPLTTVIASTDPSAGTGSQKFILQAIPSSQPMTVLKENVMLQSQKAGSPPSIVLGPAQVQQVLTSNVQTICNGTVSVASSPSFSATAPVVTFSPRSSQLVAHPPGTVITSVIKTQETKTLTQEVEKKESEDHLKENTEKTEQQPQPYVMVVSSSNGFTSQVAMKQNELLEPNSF
# In short: as §1
# EHF = target: T5, EHF (Homo sapiens, UniProt Q9NZC4 1-300); conditions: protein: recombinant; tags: N-terminal GST; dsDNA, one strand shown
# T5 sequence: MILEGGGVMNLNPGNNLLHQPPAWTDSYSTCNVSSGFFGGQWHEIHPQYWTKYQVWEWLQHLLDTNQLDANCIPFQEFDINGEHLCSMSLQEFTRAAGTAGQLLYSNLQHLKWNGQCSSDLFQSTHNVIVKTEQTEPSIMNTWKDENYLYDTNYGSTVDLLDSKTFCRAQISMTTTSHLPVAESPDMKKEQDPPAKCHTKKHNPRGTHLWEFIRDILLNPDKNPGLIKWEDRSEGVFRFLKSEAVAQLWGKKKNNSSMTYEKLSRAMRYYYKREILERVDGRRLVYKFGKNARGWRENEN
# In short: as §1
# SPI1 = SPI1 (Homo sapiens, UniProt P17947 1-270); conditions: protein: recombinant; tags: N-terminal GST; dsDNA, one strand shown
# In short: as §1
# SPIB = SPIB (Homo sapiens, UniProt Q01892 1-262); conditions: protein: recombinant; tags: N-terminal GST; dsDNA, one strand shown
# Chain of SPIB (Q01892 whole entry): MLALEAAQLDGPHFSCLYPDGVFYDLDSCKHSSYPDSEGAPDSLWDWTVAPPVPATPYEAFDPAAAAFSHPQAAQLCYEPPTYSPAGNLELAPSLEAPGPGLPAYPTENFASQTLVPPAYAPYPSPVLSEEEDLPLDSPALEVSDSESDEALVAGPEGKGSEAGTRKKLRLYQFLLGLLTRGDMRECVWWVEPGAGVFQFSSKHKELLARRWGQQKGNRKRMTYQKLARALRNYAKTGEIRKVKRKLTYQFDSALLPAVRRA
# In short: as §1
# ELK3 = target: T6, ELK3 (Homo sapiens, UniProt P41970 1-407); conditions: protein: recombinant; tags: N-terminal GST; dsDNA, one strand shown
# T6 sequence: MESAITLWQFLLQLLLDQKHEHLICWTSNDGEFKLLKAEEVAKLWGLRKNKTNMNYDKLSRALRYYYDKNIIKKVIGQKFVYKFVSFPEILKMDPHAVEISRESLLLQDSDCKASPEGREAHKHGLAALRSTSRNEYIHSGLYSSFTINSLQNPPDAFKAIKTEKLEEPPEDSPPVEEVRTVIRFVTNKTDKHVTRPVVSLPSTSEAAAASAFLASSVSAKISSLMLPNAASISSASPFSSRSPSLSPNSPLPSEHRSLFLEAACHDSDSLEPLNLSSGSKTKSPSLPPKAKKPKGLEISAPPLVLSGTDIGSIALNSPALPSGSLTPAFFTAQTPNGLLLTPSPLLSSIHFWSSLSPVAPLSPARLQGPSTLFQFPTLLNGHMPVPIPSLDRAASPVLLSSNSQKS
# In short: as §1
# FEV = target: T7, FEV (Homo sapiens, UniProt Q99581 1-238); conditions: protein: recombinant; tags: N-terminal GST; dsDNA, one strand shown
# T7 sequence: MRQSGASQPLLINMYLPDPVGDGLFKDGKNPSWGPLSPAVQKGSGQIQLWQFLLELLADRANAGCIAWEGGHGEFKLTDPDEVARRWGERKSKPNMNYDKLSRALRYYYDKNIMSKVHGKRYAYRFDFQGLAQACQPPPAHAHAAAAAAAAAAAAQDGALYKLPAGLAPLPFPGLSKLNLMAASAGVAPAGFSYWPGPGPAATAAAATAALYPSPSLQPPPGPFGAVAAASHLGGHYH
# In short: as §1
# ETV5 = ETV5 (Homo sapiens, UniProt P41161 1-510); conditions: protein: recombinant; tags: N-terminal GST; dsDNA, one strand shown
# Chain of ETV5 (P41161 whole entry): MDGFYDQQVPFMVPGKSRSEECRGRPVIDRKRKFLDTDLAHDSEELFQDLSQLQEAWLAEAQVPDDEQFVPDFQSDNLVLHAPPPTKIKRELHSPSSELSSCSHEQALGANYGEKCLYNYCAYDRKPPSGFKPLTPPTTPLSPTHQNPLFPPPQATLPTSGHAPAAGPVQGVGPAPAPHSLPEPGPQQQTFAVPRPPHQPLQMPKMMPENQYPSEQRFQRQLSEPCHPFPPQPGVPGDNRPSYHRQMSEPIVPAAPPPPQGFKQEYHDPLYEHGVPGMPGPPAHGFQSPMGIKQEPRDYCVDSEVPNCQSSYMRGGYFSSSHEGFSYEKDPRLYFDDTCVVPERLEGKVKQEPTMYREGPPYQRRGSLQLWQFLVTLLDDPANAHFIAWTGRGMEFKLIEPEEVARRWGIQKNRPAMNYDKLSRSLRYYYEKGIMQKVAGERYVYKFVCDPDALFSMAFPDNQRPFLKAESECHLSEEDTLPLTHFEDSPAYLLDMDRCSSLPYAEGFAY
# In short: as §1
# HSF1 = HSF1 (Homo sapiens, UniProt Q00613 1-529); conditions: protein: recombinant; tags: N-terminal GST; chain copies: 3; dsDNA, one strand shown
# Chain of HSF1 (Q00613 whole entry): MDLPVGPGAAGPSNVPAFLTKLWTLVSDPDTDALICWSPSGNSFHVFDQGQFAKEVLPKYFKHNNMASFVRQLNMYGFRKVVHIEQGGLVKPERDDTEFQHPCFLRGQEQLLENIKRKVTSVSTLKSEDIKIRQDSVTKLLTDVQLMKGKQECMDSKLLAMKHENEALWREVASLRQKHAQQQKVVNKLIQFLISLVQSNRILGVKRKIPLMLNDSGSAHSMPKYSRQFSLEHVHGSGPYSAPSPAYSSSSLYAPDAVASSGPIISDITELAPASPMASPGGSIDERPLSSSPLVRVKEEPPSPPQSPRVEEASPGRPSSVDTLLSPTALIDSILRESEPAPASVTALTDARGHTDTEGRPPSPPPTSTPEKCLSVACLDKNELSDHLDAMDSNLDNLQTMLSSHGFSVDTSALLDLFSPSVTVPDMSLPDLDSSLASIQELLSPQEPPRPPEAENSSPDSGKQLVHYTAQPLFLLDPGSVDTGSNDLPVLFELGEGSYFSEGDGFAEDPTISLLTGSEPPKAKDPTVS
# In short: as §1
# SPIC = target: T8, SPIC (Homo sapiens, UniProt Q8N5J4 1-248); conditions: protein: recombinant; tags: N-terminal GST; dsDNA, one strand shown
# T8 sequence: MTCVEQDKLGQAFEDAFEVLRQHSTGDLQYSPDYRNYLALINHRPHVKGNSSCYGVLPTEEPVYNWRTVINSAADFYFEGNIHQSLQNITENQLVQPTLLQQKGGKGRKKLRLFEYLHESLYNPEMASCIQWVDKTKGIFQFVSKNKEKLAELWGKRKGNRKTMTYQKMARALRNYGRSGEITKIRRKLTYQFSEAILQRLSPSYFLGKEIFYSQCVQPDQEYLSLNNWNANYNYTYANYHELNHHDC
# In short: as §1
# ELF4 = ELF4 (Homo sapiens, UniProt Q99607 1-663); conditions: protein: recombinant; tags: N-terminal GST; dsDNA, one strand shown
# Chain of ELF4 (Q99607 whole entry): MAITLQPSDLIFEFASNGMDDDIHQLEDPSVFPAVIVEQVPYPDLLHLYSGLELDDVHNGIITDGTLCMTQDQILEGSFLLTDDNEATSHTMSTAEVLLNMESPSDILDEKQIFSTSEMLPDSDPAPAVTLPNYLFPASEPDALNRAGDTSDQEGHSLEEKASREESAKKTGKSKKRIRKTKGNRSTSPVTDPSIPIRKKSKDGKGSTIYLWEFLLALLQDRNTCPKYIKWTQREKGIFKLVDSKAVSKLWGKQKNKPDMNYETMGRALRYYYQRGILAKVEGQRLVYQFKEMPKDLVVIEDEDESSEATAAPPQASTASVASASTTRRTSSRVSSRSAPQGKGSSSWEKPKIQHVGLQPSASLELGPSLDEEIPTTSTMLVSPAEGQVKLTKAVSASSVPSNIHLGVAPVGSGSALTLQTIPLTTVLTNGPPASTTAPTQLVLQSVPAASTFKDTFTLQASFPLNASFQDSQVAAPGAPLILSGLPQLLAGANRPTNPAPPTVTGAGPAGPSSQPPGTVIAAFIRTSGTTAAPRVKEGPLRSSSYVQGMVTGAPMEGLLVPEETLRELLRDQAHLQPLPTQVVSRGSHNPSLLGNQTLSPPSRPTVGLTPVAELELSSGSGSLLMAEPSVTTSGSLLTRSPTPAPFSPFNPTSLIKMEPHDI
# In short: as §1
# ELK4 = target: T9, ELK4 (Homo sapiens, UniProt P28324-2 1-405); conditions: protein: recombinant; tags: N-terminal GST; dsDNA, one strand shown
# T9 sequence: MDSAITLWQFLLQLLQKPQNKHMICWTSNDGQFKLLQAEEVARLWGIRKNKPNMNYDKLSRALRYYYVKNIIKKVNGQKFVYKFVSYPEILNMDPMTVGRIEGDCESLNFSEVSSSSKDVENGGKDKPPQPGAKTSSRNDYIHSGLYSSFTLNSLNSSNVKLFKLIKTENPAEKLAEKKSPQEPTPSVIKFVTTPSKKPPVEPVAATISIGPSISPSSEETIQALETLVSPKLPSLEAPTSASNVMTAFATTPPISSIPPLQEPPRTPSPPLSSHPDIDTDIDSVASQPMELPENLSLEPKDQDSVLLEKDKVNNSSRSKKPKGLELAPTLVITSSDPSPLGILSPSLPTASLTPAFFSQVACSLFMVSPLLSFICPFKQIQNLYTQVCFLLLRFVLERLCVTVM
# In short: as §1
# ETV2 = target: T10, ETV2 (Homo sapiens, UniProt O00321 1-342); conditions: protein: recombinant; tags: N-terminal GST; dsDNA, one strand shown
# T10 sequence: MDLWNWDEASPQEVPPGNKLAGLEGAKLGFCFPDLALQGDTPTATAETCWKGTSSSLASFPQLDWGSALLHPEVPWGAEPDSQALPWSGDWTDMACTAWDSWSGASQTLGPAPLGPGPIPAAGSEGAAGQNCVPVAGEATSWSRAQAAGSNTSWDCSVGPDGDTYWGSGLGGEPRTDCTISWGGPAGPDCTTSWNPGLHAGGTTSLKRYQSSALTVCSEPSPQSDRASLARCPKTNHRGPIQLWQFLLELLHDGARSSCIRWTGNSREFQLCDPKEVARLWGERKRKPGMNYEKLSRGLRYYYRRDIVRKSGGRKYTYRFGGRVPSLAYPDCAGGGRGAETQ
# In short: as §1
# ELF3 = target: T11, ELF3 (Homo sapiens, UniProt P78545 1-371); conditions: protein: recombinant; tags: N-terminal GST; dsDNA, one strand shown
# T11 sequence: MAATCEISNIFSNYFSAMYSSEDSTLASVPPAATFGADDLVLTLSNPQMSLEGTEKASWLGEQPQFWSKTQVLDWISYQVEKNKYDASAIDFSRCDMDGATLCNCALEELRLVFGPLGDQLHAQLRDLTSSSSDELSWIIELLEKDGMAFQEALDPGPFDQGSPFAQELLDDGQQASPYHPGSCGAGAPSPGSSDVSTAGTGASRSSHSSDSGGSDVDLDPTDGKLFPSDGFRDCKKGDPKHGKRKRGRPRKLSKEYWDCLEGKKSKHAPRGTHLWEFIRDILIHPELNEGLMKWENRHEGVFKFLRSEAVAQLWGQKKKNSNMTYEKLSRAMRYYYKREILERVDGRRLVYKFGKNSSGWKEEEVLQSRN
# In short: as §1
# CRX = CRX (Homo sapiens, UniProt O43186 1-299); conditions: protein: recombinant; tags: N-terminal GST; dsDNA, one strand shown
# Chain of CRX (O43186 whole entry): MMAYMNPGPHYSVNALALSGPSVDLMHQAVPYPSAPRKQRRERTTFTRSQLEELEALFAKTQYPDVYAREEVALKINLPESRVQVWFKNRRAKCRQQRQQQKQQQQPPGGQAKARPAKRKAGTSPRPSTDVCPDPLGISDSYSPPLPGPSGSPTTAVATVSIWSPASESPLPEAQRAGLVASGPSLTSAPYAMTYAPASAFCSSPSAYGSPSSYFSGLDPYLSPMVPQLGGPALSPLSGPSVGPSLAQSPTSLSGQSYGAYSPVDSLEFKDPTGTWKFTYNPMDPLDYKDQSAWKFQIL
# In short: as §1
# ETV1 = ETV1 (Homo sapiens, UniProt P50549 1-477); conditions: protein: recombinant; tags: N-terminal GST; dsDNA, one strand shown
# Chain of ETV1 (P50549 whole entry): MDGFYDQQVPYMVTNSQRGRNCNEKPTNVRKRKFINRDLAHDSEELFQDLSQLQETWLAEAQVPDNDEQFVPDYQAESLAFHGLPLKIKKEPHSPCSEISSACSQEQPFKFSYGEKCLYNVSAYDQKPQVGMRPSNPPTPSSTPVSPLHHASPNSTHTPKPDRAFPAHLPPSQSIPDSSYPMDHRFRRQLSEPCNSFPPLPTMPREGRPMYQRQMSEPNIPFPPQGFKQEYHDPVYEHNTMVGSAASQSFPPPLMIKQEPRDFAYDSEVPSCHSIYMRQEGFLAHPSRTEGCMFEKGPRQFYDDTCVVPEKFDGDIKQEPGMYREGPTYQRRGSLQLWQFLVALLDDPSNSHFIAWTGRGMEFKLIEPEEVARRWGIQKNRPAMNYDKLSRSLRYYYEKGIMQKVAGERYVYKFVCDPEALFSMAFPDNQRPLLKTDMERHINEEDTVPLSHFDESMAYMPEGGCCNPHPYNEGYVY
# In short: as §1
sequence,measurement,setting,value
TTTACT,binding signal,FLI1,"1.41 fold enrichment (6-mer frequency, TF over GST control)"
same,binding signal,ELK1,"1.56 fold enrichment (6-mer frequency, TF over GST control)"
same,binding signal,GABPA,"1.53 fold enrichment (6-mer frequency, TF over GST control)"
same,binding signal,ERG,"1.43 fold enrichment (6-mer frequency, TF over GST control)"
same,binding signal,ELF1,"1.43 fold enrichment (6-mer frequency, TF over GST control)"
same,binding signal,EHF,"1.51 fold enrichment (6-mer frequency, TF over GST control)"
same,binding signal,SPI1,"1.46 fold enrichment (6-mer frequency, TF over GST control)"
same,binding signal,SPIB,"1.37 fold enrichment (6-mer frequency, TF over GST control)"
same,binding signal,ELK3,"1.41 fold enrichment (6-mer frequency, TF over GST control)"
same,binding signal,FEV,"1.41 fold enrichment (6-mer frequency, TF over GST control)"
same,binding signal,ETV5,"1.44 fold enrichment (6-mer frequency, TF over GST control)"
same,binding signal,HSF1,"1.69 fold enrichment (6-mer frequency, TF over GST control)"
same,binding signal,SPIC,"1.44 fold enrichment (6-mer frequency, TF over GST control)"
same,binding signal,ELF4,"1.5 fold enrichment (6-mer frequency, TF over GST control)"
same,binding signal,ELK4,"1.66 fold enrichment (6-mer frequency, TF over GST control)"
same,binding signal,ETV2,"1.29 fold enrichment (6-mer frequency, TF over GST control)"
same,binding signal,ELF3,"1.65 fold enrichment (6-mer frequency, TF over GST control)"
same,binding signal,CRX,"1.95 fold enrichment (6-mer frequency, TF over GST control)"
same,binding signal,ETV1,"1.48 fold enrichment (6-mer frequency, TF over GST control)"
